From ChEMBL document CHEMBL2218924, “A broad activity screen in support of a chemogenomic map for kinase signalling research and drug discovery” (Biochem J, 2013) come the findings set out here.

In assay [1] the target is T1, Serine/threonine-protein kinase 17A (Homo sapiens) (UniProt Q9UEE5).
T1 sequence (whole entry): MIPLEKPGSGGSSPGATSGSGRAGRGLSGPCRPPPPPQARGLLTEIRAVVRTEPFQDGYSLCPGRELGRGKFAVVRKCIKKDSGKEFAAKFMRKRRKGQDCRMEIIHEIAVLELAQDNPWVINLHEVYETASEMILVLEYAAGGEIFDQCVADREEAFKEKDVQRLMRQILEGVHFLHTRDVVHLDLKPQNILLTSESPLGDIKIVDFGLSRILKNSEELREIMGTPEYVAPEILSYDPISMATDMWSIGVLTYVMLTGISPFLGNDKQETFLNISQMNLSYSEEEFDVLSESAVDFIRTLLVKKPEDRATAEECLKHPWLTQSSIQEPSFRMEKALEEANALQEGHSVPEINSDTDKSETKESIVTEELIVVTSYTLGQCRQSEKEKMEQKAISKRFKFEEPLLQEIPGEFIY
Particulars: at 10 µM.

Assay [2] concerns the target T2, Dual specificity tyrosine-phosphorylation-regulated kinase 2 (Homo sapiens) (UniProt Q92630).
T2 sequence (whole entry): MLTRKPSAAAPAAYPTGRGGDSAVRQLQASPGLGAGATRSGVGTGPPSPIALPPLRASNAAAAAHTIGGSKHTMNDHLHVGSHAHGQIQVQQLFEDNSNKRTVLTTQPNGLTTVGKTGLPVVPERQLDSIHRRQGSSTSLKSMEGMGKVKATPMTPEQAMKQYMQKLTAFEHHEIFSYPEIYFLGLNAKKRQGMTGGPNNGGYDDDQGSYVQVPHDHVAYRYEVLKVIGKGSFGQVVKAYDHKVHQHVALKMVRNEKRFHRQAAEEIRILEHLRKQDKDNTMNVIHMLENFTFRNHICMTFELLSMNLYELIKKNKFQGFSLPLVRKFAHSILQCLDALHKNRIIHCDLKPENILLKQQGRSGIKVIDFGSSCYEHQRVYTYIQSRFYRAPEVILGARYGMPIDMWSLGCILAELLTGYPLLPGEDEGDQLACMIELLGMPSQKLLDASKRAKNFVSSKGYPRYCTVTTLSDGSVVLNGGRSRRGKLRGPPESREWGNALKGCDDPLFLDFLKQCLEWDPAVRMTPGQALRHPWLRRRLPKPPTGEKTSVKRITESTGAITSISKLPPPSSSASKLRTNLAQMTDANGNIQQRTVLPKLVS
The following applies: at 10 µM.

The target in assay [3] is Ephrin type-A receptor 2 (Homo sapiens) (UniProt P29317). The following applies: at 1 µM.
Ephrin type-A receptor 2 (Homo sapiens), sequence (P29317 whole entry): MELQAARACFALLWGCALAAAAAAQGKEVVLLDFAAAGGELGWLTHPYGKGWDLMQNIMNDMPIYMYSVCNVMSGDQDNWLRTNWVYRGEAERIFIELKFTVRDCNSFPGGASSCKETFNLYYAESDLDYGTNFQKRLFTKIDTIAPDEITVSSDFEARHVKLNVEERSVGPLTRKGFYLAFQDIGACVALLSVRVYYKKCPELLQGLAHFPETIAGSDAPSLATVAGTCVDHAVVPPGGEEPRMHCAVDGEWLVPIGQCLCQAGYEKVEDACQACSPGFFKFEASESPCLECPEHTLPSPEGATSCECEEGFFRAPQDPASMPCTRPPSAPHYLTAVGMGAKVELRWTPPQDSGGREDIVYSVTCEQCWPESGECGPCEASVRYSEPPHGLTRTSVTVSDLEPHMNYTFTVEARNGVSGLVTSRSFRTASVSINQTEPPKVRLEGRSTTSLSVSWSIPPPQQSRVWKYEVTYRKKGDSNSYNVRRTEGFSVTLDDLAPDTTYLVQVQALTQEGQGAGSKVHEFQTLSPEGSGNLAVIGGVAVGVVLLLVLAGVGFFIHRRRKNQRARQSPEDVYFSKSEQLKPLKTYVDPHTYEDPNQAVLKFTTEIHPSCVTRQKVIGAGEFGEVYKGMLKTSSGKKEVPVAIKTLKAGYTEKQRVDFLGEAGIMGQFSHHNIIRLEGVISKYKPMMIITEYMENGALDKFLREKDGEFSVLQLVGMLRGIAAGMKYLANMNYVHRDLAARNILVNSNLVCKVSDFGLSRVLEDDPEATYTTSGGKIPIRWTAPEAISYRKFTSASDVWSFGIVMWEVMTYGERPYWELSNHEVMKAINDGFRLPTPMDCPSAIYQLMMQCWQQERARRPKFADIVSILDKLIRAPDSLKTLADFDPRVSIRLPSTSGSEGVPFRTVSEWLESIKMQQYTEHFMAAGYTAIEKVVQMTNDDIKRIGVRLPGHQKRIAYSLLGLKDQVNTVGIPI
The target is the same in assay [4]. The following applies: at 10 µM.
The target of assay [5] is T3, Ephrin type-A receptor 3 (Homo sapiens) (UniProt P29320).
T3 sequence (whole entry): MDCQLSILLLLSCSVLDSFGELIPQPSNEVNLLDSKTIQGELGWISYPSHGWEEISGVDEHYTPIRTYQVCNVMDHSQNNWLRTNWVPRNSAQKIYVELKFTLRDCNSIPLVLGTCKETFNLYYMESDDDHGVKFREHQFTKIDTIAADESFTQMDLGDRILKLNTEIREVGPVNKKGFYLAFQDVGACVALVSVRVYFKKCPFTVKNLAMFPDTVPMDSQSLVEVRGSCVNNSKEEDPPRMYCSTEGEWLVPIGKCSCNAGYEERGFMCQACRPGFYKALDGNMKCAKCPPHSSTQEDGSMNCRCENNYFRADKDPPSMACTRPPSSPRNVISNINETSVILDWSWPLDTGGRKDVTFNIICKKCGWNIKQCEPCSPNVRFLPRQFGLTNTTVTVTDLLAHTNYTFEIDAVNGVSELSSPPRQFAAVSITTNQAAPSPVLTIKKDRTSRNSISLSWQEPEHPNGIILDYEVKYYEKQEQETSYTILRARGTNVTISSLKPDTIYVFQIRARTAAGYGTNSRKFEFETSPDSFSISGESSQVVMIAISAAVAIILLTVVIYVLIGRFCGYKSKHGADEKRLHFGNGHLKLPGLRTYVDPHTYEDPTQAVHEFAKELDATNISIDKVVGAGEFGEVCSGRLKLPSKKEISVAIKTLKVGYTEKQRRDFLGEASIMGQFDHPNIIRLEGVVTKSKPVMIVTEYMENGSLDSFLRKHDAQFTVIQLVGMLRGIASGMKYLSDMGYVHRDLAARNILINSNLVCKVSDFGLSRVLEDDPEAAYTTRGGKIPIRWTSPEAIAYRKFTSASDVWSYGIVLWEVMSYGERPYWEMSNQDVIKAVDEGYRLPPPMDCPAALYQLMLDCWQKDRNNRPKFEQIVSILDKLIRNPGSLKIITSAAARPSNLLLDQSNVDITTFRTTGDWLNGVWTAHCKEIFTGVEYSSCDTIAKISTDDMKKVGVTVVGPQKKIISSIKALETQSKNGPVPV
The following applies: at 10 µM.

Assay [6] concerns the target Ephrin type-A receptor 5 (Homo sapiens) (UniProt P54756). The following applies: at 10 µM.
In assay [7] the target is Ephrin type-A receptor 7 (Homo sapiens) (UniProt Q15375). Particulars: at 1 µM.
Ephrin type-A receptor 7 (Homo sapiens), sequence (Q15375 28-998 limits assumed): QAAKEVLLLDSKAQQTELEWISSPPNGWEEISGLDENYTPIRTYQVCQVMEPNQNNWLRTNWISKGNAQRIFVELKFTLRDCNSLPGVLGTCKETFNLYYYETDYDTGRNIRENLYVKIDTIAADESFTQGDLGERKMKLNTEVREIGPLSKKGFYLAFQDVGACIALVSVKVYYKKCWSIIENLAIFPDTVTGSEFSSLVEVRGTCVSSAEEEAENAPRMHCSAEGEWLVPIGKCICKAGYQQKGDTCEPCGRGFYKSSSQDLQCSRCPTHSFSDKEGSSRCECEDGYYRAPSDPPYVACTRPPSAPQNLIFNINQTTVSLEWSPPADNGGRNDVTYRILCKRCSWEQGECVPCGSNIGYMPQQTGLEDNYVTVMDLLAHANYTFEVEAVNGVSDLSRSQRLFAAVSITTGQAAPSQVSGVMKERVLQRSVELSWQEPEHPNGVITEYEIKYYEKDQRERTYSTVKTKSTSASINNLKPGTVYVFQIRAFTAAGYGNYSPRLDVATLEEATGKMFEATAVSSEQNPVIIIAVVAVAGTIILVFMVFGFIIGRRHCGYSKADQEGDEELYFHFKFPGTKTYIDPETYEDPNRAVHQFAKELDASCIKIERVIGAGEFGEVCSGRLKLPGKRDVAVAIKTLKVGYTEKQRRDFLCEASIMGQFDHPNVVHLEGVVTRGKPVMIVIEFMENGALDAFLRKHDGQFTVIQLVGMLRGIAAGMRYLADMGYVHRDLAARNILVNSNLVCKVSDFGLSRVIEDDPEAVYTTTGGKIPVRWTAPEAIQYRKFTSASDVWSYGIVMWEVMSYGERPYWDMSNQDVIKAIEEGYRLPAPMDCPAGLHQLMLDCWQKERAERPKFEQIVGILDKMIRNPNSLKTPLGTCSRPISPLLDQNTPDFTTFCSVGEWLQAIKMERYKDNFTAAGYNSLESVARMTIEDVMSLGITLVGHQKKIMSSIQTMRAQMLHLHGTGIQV
The target is the same in assay [8]. Particulars: at 10 µM.
Assay [9] addresses T4, Ephrin type-A receptor 8 (Homo sapiens) (UniProt P29322).
T4 sequence (whole entry): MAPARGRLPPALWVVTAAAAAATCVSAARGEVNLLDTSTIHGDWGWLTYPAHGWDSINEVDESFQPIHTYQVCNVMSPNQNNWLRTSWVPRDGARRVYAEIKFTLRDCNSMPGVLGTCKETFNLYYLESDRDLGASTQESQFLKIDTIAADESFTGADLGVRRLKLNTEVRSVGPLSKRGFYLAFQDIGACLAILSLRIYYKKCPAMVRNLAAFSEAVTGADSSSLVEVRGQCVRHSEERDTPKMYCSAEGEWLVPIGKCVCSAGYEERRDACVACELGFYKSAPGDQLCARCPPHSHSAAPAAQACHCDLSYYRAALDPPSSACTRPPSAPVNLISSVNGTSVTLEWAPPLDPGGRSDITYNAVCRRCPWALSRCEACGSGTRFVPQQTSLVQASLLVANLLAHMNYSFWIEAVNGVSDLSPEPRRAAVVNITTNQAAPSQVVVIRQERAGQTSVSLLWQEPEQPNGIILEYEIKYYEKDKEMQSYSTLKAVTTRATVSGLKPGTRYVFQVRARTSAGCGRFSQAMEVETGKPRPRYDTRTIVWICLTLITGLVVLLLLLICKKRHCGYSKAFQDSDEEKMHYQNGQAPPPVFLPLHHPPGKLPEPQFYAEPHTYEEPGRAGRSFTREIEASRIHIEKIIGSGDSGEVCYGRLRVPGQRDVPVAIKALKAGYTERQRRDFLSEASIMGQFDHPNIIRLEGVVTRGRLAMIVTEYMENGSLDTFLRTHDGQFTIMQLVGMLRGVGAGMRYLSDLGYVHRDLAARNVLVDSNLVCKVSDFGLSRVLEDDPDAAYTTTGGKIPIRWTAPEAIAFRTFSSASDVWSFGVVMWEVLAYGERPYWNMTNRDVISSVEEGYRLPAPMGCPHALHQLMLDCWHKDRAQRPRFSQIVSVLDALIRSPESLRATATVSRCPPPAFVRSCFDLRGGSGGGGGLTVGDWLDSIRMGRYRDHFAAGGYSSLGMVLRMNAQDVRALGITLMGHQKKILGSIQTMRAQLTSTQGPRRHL
The following applies: at 1 µM.

Assay [10] deals with T4, Ephrin type-A receptor 8 (Homo sapiens). The following applies: at 10 µM.
The target in assay [11] is Epidermal growth factor receptor (Homo sapiens) (UniProt P00533). Particulars: at 1 µM.
Epidermal growth factor receptor (Homo sapiens), sequence (P00533 whole entry): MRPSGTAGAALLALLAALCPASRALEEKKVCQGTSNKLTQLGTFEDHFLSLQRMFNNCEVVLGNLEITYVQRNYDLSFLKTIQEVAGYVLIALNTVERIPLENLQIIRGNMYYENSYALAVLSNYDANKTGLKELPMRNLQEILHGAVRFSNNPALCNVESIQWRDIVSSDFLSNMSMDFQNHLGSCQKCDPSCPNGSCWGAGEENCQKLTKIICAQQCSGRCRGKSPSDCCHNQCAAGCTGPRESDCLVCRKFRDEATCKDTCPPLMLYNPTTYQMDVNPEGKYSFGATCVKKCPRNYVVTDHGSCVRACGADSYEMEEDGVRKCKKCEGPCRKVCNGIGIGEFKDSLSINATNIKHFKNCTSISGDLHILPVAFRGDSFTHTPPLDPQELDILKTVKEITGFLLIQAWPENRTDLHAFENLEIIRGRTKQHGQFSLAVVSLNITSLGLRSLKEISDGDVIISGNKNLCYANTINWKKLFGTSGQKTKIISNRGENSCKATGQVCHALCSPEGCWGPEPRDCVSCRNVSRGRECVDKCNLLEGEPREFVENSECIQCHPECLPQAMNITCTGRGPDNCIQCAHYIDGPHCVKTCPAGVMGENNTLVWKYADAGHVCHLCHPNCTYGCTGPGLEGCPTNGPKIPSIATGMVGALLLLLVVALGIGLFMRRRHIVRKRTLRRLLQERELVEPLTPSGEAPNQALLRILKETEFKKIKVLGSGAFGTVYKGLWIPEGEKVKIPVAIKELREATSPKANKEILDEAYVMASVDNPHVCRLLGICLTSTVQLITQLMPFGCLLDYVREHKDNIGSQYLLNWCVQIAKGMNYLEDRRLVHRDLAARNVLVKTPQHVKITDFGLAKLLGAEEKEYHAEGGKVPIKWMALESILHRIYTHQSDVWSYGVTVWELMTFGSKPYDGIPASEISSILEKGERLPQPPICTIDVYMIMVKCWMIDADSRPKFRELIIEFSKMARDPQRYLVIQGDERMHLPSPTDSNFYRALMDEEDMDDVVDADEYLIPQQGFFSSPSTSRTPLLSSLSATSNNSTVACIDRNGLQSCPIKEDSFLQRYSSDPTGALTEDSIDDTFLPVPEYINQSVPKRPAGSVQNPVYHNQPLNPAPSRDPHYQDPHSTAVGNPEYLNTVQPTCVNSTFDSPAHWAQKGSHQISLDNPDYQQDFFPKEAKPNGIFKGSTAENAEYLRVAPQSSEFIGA
Assay [12] has the same target. The following applies: at 10 µM.
Assay [13] deals with T5, Ephrin type-A receptor 1 (Homo sapiens) (UniProt P21709).
T5 sequence (whole entry): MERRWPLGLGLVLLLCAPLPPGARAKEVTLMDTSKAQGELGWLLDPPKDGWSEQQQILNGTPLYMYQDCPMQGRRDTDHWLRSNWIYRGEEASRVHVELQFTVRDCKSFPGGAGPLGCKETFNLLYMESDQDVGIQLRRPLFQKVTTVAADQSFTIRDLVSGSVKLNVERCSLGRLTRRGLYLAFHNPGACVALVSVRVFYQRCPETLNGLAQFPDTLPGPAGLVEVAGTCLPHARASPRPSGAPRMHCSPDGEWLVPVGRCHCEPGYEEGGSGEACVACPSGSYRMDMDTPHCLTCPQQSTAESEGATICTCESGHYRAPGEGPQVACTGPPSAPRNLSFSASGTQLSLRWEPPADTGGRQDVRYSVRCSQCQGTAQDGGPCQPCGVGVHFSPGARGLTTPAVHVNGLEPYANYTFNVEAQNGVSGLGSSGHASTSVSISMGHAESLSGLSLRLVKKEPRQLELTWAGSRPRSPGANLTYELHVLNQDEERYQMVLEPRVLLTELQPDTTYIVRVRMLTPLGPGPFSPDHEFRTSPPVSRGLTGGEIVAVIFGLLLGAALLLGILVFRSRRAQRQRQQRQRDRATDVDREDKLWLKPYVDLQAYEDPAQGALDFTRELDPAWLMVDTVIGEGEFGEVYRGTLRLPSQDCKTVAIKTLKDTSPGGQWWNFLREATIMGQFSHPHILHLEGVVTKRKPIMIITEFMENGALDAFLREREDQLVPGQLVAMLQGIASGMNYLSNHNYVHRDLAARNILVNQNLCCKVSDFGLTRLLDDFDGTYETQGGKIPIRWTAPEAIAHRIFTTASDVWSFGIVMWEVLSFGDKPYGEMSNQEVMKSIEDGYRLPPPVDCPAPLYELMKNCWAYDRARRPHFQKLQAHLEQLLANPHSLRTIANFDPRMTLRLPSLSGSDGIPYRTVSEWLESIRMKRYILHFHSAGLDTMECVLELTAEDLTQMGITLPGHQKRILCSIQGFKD
Particulars: at 10 µM.

Assay [14] has as its target Ephrin type-A receptor 5 (Homo sapiens) (UniProt P54756). Particulars: at 1 µM.
The target of assay [15] is T6, Ephrin type-B receptor 1 (Homo sapiens) (UniProt P54762).
T6 sequence (whole entry): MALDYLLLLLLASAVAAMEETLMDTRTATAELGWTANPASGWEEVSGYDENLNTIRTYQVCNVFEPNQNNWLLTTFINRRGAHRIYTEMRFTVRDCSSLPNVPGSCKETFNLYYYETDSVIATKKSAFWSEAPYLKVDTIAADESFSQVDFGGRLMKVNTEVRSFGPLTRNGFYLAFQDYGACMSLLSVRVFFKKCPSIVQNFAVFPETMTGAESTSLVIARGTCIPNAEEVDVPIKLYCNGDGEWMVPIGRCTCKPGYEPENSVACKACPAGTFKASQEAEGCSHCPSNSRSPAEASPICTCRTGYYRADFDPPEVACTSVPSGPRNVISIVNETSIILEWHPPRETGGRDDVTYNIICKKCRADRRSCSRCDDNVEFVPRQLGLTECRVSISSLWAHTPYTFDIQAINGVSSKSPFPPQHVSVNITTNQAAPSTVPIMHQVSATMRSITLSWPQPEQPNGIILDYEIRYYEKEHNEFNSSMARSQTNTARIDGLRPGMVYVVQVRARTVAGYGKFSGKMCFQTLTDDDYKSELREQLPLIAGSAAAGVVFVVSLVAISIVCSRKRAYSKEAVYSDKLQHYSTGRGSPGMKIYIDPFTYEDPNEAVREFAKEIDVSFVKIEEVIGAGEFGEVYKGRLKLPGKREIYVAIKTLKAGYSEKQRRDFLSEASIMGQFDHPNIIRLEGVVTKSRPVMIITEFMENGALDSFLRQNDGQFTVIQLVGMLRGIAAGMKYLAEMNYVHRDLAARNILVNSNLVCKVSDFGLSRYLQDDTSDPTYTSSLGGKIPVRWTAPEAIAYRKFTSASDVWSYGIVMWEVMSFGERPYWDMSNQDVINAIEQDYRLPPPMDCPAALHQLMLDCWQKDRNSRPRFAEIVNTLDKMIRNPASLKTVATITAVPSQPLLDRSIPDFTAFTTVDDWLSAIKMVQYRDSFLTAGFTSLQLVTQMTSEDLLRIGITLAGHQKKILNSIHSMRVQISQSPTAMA
The following applies: at 1 µM.

The target of assay [16] is T2, Dual specificity tyrosine-phosphorylation-regulated kinase 2 (Homo sapiens). Particulars: at 1 µM.
The target of assay [17] is T5, Ephrin type-A receptor 1 (Homo sapiens). The following applies: at 1 µM.
Assay [18] has as its target T3, Ephrin type-A receptor 3 (Homo sapiens). The following applies: at 1 µM.
In assay [19] the target is Ephrin type-A receptor 4 (Homo sapiens) (UniProt P54764). The following applies: at 10 µM.

Ephrin type-A receptor 5 (Homo sapiens), sequence (P54756 whole entry): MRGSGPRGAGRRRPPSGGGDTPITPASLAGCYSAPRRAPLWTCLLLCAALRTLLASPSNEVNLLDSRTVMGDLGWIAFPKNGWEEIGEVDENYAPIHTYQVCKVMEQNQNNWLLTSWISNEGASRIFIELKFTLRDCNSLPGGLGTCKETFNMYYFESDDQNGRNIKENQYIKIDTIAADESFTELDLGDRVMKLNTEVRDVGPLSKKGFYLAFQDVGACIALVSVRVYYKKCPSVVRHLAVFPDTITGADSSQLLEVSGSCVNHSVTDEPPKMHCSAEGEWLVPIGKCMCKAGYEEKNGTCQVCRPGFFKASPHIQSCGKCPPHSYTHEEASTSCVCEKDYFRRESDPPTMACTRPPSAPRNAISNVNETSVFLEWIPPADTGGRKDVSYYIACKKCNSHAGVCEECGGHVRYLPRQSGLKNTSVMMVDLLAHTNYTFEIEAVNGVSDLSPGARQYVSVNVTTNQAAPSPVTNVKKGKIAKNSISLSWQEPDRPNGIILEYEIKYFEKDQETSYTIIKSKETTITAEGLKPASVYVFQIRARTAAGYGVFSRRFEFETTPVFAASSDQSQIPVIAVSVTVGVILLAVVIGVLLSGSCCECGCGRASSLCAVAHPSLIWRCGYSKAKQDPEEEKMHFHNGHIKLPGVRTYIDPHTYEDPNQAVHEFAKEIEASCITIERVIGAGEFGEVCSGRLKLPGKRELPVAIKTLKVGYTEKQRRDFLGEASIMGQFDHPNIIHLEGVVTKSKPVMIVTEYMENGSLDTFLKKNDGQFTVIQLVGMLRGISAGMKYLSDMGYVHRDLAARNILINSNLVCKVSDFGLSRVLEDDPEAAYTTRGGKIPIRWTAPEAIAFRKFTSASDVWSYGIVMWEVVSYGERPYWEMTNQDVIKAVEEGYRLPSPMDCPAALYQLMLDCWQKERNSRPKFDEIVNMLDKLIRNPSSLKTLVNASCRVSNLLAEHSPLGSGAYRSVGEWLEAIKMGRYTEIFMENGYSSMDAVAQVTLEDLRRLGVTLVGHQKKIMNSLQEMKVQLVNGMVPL

`Fc1ccc(-c2nc3n(c2-c2ccncc2)CCS3)cc1`: the residual activity (in general, the signal under treatment as a percentage of the control signal) is 91% in [1]; 91% in [2]; 99% in assay [3]; 87% in assay [4]; 90% in [5]; 89% in [6]. Further, the residual activity in assay [7] came out at 99%; in assay [8] it was 84%; in [9] it was 97%; in assay [10], 70%.
`O=c1c(-c2ccc(F)cc2)c(-c2ccncc2)[nH]n1-c1ccc(Cl)cc1`: the residual activity in assay [1] was 71%; in assay [11], 54%; in assay [12] it was 6%; in assay [13], 56%; in assay [14] it was 119%; in [6], 82%. Moreover, the residual activity in [7] came out at 100%; in [15], 128%.
As for `O=c1cc(N2CCOCC2)oc2c1ccc1ccccc12`, the residual activity amounted to 71% in assay [1]; 97% in assay [16]; 65% in assay [2]; 91% in [17]; 87% in [13]; 95% in assay [4]. For the same compound, the residual activity in [18] came out at 92%; in assay [5], 94%; in assay [19] it was 103%; in assay [14] it was 124%; in assay [6] it was 93%; in [7], 103%. For the same compound, the residual activity in assay [8] is 84%; in assay [9] it was 100%; in [10], 97%; in assay [15] it was 95%.
